48 compounds from PubChem BioAssay AID1851 (National Center for Advancing Translational Sciences (NCATS), 2009) can be followed below.

The structures appear in SMILES notation. The campaign covered roughly 16,000 compounds. About 5,800 (36%) were called active. Inconclusive results (about 23%) are left out. This is one part of the list. A number with no mark means an inactive call. The call rests on the fitted dose curve; in most records, active means well fitted curve in the direction sought with a large enough effect; inconclusive means small, poorly fitted or top-dose-only effect, or effect the other way; inactive means no such curve, though single readings can be large or run the other way.
On the % scale 0 is the no-effect control and ±100 the full control effect.

The target of the assay is Cytochrome P450 2C19 (Homo sapiens) (UniProt P33261). In words: Cytochrome panel assay with activity outcomes. The note with it: recombinant CYP, pro-luciferin dealkylation, luminescence, p450-cyp2c19; series mostly up to 57.1 µM; activity, negative = inhibition: at the top concentration.
Sequence of Cytochrome P450 2C19 (Homo sapiens) (P33261 whole entry, looked up): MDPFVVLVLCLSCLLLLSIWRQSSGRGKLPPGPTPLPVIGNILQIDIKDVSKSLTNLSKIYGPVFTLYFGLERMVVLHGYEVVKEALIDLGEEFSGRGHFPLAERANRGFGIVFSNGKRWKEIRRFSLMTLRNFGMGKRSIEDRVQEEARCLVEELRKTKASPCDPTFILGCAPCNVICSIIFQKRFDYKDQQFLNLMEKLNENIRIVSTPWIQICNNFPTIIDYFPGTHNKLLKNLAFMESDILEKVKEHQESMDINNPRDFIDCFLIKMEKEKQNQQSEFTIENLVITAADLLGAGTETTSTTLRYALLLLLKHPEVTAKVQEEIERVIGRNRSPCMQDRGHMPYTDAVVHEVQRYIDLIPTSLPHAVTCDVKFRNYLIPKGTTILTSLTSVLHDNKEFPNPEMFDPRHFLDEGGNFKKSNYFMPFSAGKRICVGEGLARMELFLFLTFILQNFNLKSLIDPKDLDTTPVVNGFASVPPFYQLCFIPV
On to `COc1ccc(Cl)cc1NC(=O)C12CCC(C)(C(=O)O1)C2(C)C` (stereo not drawn), for which the AC50 was 1.26 µM (active).
Same read-out and setting: as for `Cn1ncc(C#N)c1/N=C/N1CCCCCC1`, the figure is 14.1 µM (active); as for `O=C(CCNC(=O)Cn1cnc2ccccc2c1=O)NCC1COc2ccccc2O1` (stereo not drawn), 28.2 µM (active).
Regarding `O=C(c1cccc(F)c1)N1CCC2(CC1)CCN(c1ccc(-c3ccccc3)cc1)CC2`, the “activity, negative = inhibition” value was 6.49%.
Take `CC(C)Nc1nc(Oc2ccc(Cl)cc2)cc(C(F)(F)F)n1`: the AC50 is 10 µM (active).
Regarding `O=C(N/N=C/c1ccc2c(c1)OCO2)/C(=C/c1ccc2c(c1)OCO2)NC(=O)c1ccccc1`, the AC50 was 14.1 µM (active).
Turning to `CCCn1nnc(NC(=O)Cc2ccccc2)n1`, the AC50 was 10 µM (active).
The same measure, in the same setting: as for `Cc1nc2c3cnn(-c4ccc(C)c(C)c4)c3ncn2n1`, the figure is 10 µM (active).
On to `CC(=O)Nc1cc(S(=O)(=O)Nc2ccccc2)c(C)cc1C`, for which the AC50 was 25.1 µM (active).
Still for that read-out and setting: as for `Clc1ccc([C@H](Cn2ccnc2)OCc2csc3c(Cl)cccc23)c(Cl)c1`, the figure is 0.251 µM (active).
As for `COCCCN=CC1=C(O)CC(C)(C)CC1=O`, the “activity, negative = inhibition” value is -18.8%.
Same read-out and setting: as for `CN(C)C(=O)c1ccc(-c2cncnc2N2CCNCC2)cc1`, the figure is 5.63%.
As to `CN(C)c1ncc2nc(-c3cccs3)c(=O)n(-c3ccccc3)c2n1`, the “activity, negative = inhibition” value is -10.1%.
As to `O=C(c1ccc(Cl)cc1)N1CCN(C(=O)c2ccco2)CC1`, the “activity, negative = inhibition” value was -25.8%.
In the case of `COc1cc(-c2nnc(SCC(=O)Nc3ccc4c(c3)OCCO4)o2)cc(OC)c1OC`, the AC50 was 11.2 µM (active).
Consider `CCCN(CCC)CCCNC(=O)CS(=O)Cc1nc(-c2ccc(OC)c(OC)c2)oc1C` (stereo not drawn), for which the “activity, negative = inhibition” value was -24.7%.
Turning to `COCC(=O)N1CCC2(CC1)CCN(C(=O)Nc1ccc(OC)cc1)CC2`, the “activity, negative = inhibition” value was -5.31%.
As to `CN(Cc1ccco1)c1ncncc1-c1ccccc1C(F)(F)F`, the concentration at half-maximal activity (AC50) was 3.98 µM (active).
Same read-out and setting: as for `O=C(c1cnn(-c2ccccc2)c1)c1ccc2ccccc2c1O`, the figure is 5.62 µM (active).
As for `COc1ccc(CONS(=O)(=O)c2ccc(NC(C)=O)cc2)cc1Cl`, the AC50 was 2.24 µM (active).
For the compound `O=C(Cc1csc(Nc2nc(=S)[nH]c3ccccc23)n1)NCc1cccc(Cl)c1`, the concentration at half-maximal activity (AC50) was 0.794 µM (active).
Still for that read-out and setting: as for `COc1ccc2nc(N)sc2c1`, the figure is 31.6 µM (active).
Consider `C[C@@](N)(Cc1c[nH]c2ccccc12)C(=O)O`, for which the activity, negative = inhibition is 34.7% [at 11.4 µM].
On to `Cc1cc(N(CN2CCCC2=O)C(=O)c2ccc(F)cc2)no1`, for which the “activity, negative = inhibition” value is -20.2%.
For the compound `N#C/C(=C\c1cn[nH]c1-c1ccccc1)C(=O)NC1CCCCCC1`, the AC50 is 17.8 µM (active).
With `CC(C)CO/N=C1/C[C@@H](O)[C@@H](O)[C@@H]2[C@@H]3C(=O)N([C@@H](C)c4ccccc4)C(=O)[C@H]3CC[C@H]12`, the activity, negative = inhibition was -12.9% [at 11.4 µM].
On the same count and under the same terms, as for `C/C(CCN1CCc2nc(-c3ccccc3)c(-c3ccccc3)cc2C1)=N\O[C@@H](C)c1cn([C@@H]2COC[C@@H]2O)nn1`, the figure is 3.9% [at 11.4 µM]; as for `CCN1C(=O)CC(N2CCN(CC(=O)NC(C)C)CC2)C1=O` (stereo not drawn), -9.22%.
Turning to `COc1ccc2oc(=O)c(NC(=O)C3CCCCC3)cc2c1`, the “activity, negative = inhibition” value is -27.6%.
On the same count and under the same terms, as for `CN(C)c1ccc(-c2ccc3ncnc(NC4CC4)c3c2)cc1`, the figure is -44.6%; as for `CCc1ccc(NC(=O)CSc2nc3cc(C(=O)OC)ccc3c(=O)n2Cc2ccco2)cc1`, -53%.
As to `c1ccc2cc(Sc3ncnc4c3oc3ccccc34)ccc2c1`, the half-maximal activity concentration (AC50) was 2 µM (active).
On the same count and under the same terms, as for `CCc1c(C)nc2ccc(Br)cc2c1Cl`, the figure is 3.55 µM (active).
`CN(C)c1ncnc2c1ncn2CCn1cnc2c(N(C)C)ncnc21`: the activity, negative = inhibition was 27.8% [at 11.4 µM].
Turning to `FC(F)(F)c1ccccc1-c1cncnc1Nc1ccccc1`, the AC50 was 7.94 µM (active).
Take `CCOC(=O)NC(NC(=O)OCC)C(=O)c1ccc(F)cc1`: the AC50 entry was “inactive”.
Consider `CN1CCN(c2ncc3nc(-c4cc(F)cc(F)c4)c(=O)n(Cc4cccs4)c3n2)CC1`, for which the “activity, negative = inhibition” value is -27%.
For `NCCSCCC(=O)O`, the activity, negative = inhibition was 13.2% [at 11.4 µM].
`O=C(C[C@@H]1C=Cc2ccccc2N1C(=O)c1ccccc1)c1ccccc1`: the AC50 was 0.501 µM (active).
Turning to `COc1cc(OC)c2c(c1)C(=O)c1cc(OC)cc(OC)c1C2=O`, the “activity, negative = inhibition” value is -6.51%.
The same measure, in the same setting: as for `CN1CCCCC1=NCCCn1cnc2c1c(=O)n(C)c(=O)n2C`, the figure is 16.6%.
Take `N#CCCn1cc(/C=N/O)c(-c2ccc(Cl)cc2)n1`: the half-maximal activity concentration (AC50) was 7.94 µM (active).
Turning to `CN(C)CCn1c(C(=O)O)cc2ccccc21`, the “activity, negative = inhibition” value is 31.4%.
As to `O=C(O)CONC(=O)c1cc(OCC(F)(F)F)ccc1OCC(F)(F)F`, the “activity, negative = inhibition” value is 14.7%.
On to `O=c1sc2ccccc2n1CCCOc1ccccc1`, for which the AC50 was 1.12 µM (active).
For `Cc1cc(NC(=O)CCC(=O)N(CC2CCCO2)C(C(=O)NC2CCCC2)c2cccnc2)no1` (stereo not drawn), the “activity, negative = inhibition” value was -30%.
Turning to `Cc1c(N(C)CS(=O)(=O)O)c(=O)n(-c2ccccc2)n1C`, the “activity, negative = inhibition” value is 8.53% [at 25.6 µM].
Still for that read-out and setting: as for `O=C(O)NCC1CCCCC1` (tested in a mixture with another compound), the figure is -22.4% [at 11.4 µM].
